High-throughput results: PubChem BioAssay, National Center for Advancing Translational Sciences (NCATS)
uPA surface inh – qHTS for Inhibitors of Cell Surface uPA Generation | cell surface uPA generation assay, qHTS | Potency, µM (doses to about 38.3 µM), for inactives: top-dose activity change, negative = inhibition, actives largely listed as inhibitors | 330,000 compounds, 0.31% hits | AID 540303, 2011; active = well fitted inhibition curve with a large enough effect; inconclusive = small, poorly fitted or top-dose-only effect; inactive = no such curve, though single readings can be large or run the other way; tested in mouse RAW 264.7 cells; also: potency is read from the fitted curve at half-maximal effect; % is scaled to controls: 0 for no effect and ±100 for the full control effect; nearly all actives have a fitted effect of over 55% in size
TRPV1 agonist – HTS Assay for Compounds that Act as Agonists of the Vanilloid Receptor 1. AID 540275, 2011. activation, % at 8.33 µM. TRPV1-expressing cells, Fluo-8 calcium influx, agonist mode. 320,000 compounds, 0.19% hits; in the data active = activation above about 80%; inconclusive = between about 30% and that limit; also: 0% is about no effect
Target sequence (Q8NER1 whole entry, looked up): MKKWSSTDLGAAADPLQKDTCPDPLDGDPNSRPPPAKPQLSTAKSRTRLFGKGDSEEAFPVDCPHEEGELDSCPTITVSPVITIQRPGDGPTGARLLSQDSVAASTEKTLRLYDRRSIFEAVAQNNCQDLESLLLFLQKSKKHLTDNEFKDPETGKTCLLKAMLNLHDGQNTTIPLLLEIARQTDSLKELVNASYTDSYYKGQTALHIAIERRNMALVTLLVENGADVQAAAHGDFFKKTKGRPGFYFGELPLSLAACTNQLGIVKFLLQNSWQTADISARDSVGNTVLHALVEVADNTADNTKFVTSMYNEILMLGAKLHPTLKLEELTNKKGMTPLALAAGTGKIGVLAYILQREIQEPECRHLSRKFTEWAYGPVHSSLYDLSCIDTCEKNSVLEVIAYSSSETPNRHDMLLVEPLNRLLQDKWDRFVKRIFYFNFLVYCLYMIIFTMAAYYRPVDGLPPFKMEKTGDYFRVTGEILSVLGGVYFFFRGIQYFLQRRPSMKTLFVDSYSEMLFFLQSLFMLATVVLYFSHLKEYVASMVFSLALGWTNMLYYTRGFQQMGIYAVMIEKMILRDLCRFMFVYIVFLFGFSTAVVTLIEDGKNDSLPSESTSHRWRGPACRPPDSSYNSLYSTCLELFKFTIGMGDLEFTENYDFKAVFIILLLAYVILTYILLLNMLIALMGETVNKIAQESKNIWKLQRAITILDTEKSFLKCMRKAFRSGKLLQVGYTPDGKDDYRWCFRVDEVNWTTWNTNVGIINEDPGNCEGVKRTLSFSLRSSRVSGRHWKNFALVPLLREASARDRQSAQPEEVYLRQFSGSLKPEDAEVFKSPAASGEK
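Fluo-8 calcium influx in TRPV1-expressing cells, kinetic read (ex 480/em 520 nm). Compound added and read 3 min for agonist activity, followed by capsaicin at EC20 final and 2 min further read for enhancement.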
TRPV1 potentiator – HTS Assay for Compounds that Act as Potentiators of the Vanilloid Receptor 1 | AID 540277, 2011 | TRPV1-expressing cells, Fluo-8 calcium influx, capsaicin EC20 potentiation | 320,000 compounds, 0.02% hits | Transient receptor potential cation channel subfamily V member 1 (Homo sapiens), Q8NER1 | potentiation, % at 8.33 µM; in the data active = potentiation above about 80%; inconclusive = between about 30% and that limit; also: 0% is about no effect
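Fluo-8 calcium influx in TRPV1-expressing cells, kinetic read (ex 480/em 520 nm). Compound added and read 3 min for agonist activity, followed by capsaicin at EC20 final and 2 min further read for enhancement.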
RORgamma inh – qHTS for inhibitors of ROR gamma transcriptional activity. Drosophila S2 Gal4-RORgamma UAS-luciferase reporter, 20 h. Potency, µM (top dose mostly 53.6 µM), inactives show top-dose activity change, negative = inhibition, hits mostly inhibitors. 310,000 compounds, 5.4% hits; also: potency is read from the fitted curve at half-maximal effect; % is scaled to controls: 0 for no effect and ±100 for the full control effect; nearly all actives have a fitted effect of over 60% in size
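In this cell-based reporter format, copper sulfate (700 uM final) drives Gal4–ROR gamma fusion expression from a metallothionein promoter in Drosophila Schneider cells; compounds preincubated 1 hr, reporter read after 20 hr at ambient temperature.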
Gal4-VP16 FLuc – VP16 counterscreen qHTS for inhibitors of ROR gamma transcriptional activity; Drosophila S2 Gal4-VP16 UAS-luciferase, luminescence, 20 h; Potency, µM (doses to about 53.6 µM), inactives show top-dose activity, negative = inhibition, hits mostly inhibitors; 310,000 compounds, 3.5% hits; AID 2546, 2010;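 also: Gal4-VP16 expression switched on by copper sulfate through the metallothionein promoter; potency is read from the fitted curve at half-maximal effect; % is scaled to controls: 0 for no effect and ±100 for the full control effect; nearly all actives have a fitted effect of over 50% in size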
* marks the source's active call; other numbers are inactive results; i = inactive; ? = inconclusive; nt = not tested or not shown; [ ] = remark or other dose. This is a sample that favours compounds with a hit; in the whole collection about 5.8% have one here. Unless noted, calls follow the shape of the dose curve; as a rule, active = well fitted curve in the direction sought with a large enough effect; inconclusive = small, poorly fitted or top-dose-only effect, or another doubt; inactive = no such curve, though single readings can be large; an effect the other way counts as inactive or inconclusive.

SMILES | uPA surface inh | TRPV1 agonist | TRPV1 potentiator | RORgamma inh | Gal4-VP16 FLuc
C/C(=N\Nc1nc(C)cc(-c2ccccc2)n1)c1ccc(O)cc1 | 10µM* | 14 | -14 | ? | ?
Cc1ccc(C(=O)NNc2ncnc3c2cnn3C)cc1 | -1% | nt | nt | -42% | -2%
CC1=NN(C(N)=S)C(=O)C1N=Nc1ccc(O)cc1 (stereo not drawn) | -15% | 0 | -8 | 4µM* | ?
Cc1ccc2cccc(OCc3ccccc3)c2n1 | 3% | 1 | 16 | 14µM* | -1%
CCCN1CNC(=S)N(c2cc(C)ccc2C)C1 | 1% | -4 | 2 | 13µM* | 11µM*
COc1ccc2c(c1)-c1c(ssc1=S)C(C)(C)N2S(=O)(=O)c1ccc(C)cc1 | -5% | 2 | -4 | 8.9µM* | -1%
CCCCc1ccc(NC(=S)N2CCC(O)CC2)cc1 | 2% | 85* | 14 | -24% | 16%
CC(C)(C)n1nnnc1C(c1ccc(C(F)(F)F)cc1)N(Cc1ccc(F)cc1)Cc1ccco1 (stereo not drawn) | -15% | 12 | 11 | ? | ?
Cc1cccc(C(=O)NC(=S)Nc2cccc3nc(C)ccc23)c1 | 5% | 10 | -8 | 7.1µM* | 10µM*
c1ccc(-n2nnnc2Sc2ncnc3sc4c(c23)CCCC4)cc1 | 0% | 1 | -12 | ? | ?
O=c1[nH]sc2ccccc12 | -8% | 4 | -5 | 0.4µM* | 3.5µM*
COc1ccc(O)c(C(=O)c2cnn(C(=O)c3cccc(S(=O)(=O)N4CCOCC4)c3)c2)c1 | 4% | 4 | -9 | 0% | 7%
COCc1nc2ccccc2n1Cc1cccc(C)c1 | 3% | ? | -22 | 13µM* | 2%
N=C1SCC(=O)N1c1ncc(Cc2ccccc2Cl)s1 | 1% | 14 | -5 | 126µM* | 0.71µM*
CC(=O)C1=C(c2cccc([N+](=O)[O-])c2)N(C(C)=O)n2c(C)nnc2S1 | ? | -2 | 14 | 5µM* | ?
O=C(Nc1nc(-c2ccccc2)cs1)c1ccc(Br)o1 | -2% | 88* | -10 | -18% | 0%
COc1ccc(NC(=S)Nc2cc(C)[nH]n2)cc1Cl | 6% | -4 | 10 | ? | ?
N#Cc1c(NC(=O)CSC2=NCCS2)sc2c1CCCC2 | 1% | 2 | 4 | ? | 22%
CCc1ccc(-c2nc(CS(=O)CC(=O)NCc3ccccc3)c(C)o2)cc1 (stereo not drawn) | 6% | 5 | -8 | ? | -3%
O=C(CCc1ccccc1)NC(=S)Nc1cccc(Br)c1 | -3% | 7 | -6 | 11µM* | ?
Cc1onc(-c2ccccc2Cl)c1C(=O)NC(=S)Nc1ccc(C(C)C)cc1 | 11% | 7 | 0 | 1.8µM* | ?
O=C1CCCC(=O)N1c1ccc(NCCOCCO)c([N+](=O)[O-])c1 | 0% | 0 | ? | -2% | 2%
COc1ccc2c(-c3ccccc3)cc(=S)[nH]c2c1 | 3% | 7 | -24 | 1µM* | ?
CC(=O)Nc1ccc(S(=O)(=O)NC2C3(C)CCC(C3)C2(C)C)cc1 (stereo not drawn) | -10% | 9 | 4 | ? | -9%
CC1CCC2(CC1)NC(=O)N(CC(=O)NCCc1ccc(F)cc1)C2=O (stereo not drawn) | -8% | 0 | -3 | nt | nt
SMILES | uPA surface inh | TRPV1 agonist | TRPV1 potentiator | RORgamma inh | Gal4-VP16 FLuc
CC(C)c1ccccc1NC(=S)NCc1ccncc1 | 2% | 11 | -13 | -35% | -7%
CCc1cc(-c2[nH]ncc2-c2ccc([N+](=O)[O-])cc2)c(O)cc1OC | 8% | 13 | -11 | 13µM* | 20µM*
Cc1ccc(-c2nc3ccccc3[nH]2)cc1NC(=O)c1ccc2c(c1)OCO2 | -3% | 2 | 20 | 26% | -4%
CCCCn1nc(C(=O)N(C)C2CCCCC2)c2ccccc2c1=O | 4% | ? | -19 | nt | nt
Cc1ccc(NC2CCCN(C(=O)CCN3CCOCC3)C2)cc1C (stereo not drawn) | 2% | 2 | -8 | -11% | ?
O=C(CCCN=C1NS(=O)(=O)c2ccccc21)Nc1ccc(Cl)cc1 | 6% | 4 | -18 | nt | nt
C/C(=N\NC(=O)c1ccc([N+](=O)[O-])cc1)c1c(O)cc(C)oc1=O | 2% | ? | -23 | 0.63µM* | ?
CNC(=S)Nc1sc2c(c1C(=O)OC)CCC2 | -3% | -1 | 28 | 1.3µM* | ?
O=C(COc1ccccc1)NNc1c2ccccc2nc2ccccc12 | -4% | 22 | 0 | 13% | -12%
CC(=O)CSc1ncnc2c1cnn2-c1ccccc1 | -21% | 3 | -6 | 33% | -5%
CC(C)(C)c1csc(NC(=O)c2ccccc2O)n1 | -3% | 24 | -17 | ? | 2.5µM*
O=C(Nc1ccccc1O)C(c1ccccc1)c1ccccc1 | -1% | 12 | 14 | ? | 16µM*
CN(C)c1nc(N/N=C/c2ccccc2O)nc(Nc2ccc(F)cc2)n1 | -8% | 12 | -3 | 0.22µM* | 1.1µM*
CCOC(=O)c1c(/N=C/C2=C(O)CC(C)(C)CC2=O)sc(C(C)=O)c1C | -4% | 1 | 20 | 1% | -13%
CC(=O)OCC1(C)CN(c2ccccc2)NC1=O (stereo not drawn) | -2% | 3 | -3 | 13µM* | ?
CNC(=O)c1ccccc1Sc1cccc2cccc(C(=O)O)c12 | 6% | -3 | -1 | -7% | 4%
COc1ccc(OC)c(C2CC(c3ccccc3)=NN2C(=S)Nc2ccccc2)c1 (stereo not drawn) | ? | 1 | -5 | -42% | -4%
CN(C)c1ccc(/C=C2\SC(=O)N(CCc3nnc(N)s3)C2=O)cc1 | -5% | ? | 5 | 2.5µM* | 4.5µM*
COc1ccc(C(=O)C(CN2CCOCC2)c2ccccc2)cc1 (stereo not drawn) | ? | 0 | 4 | 13µM* | ?
CCOc1ccc(S(=O)(=O)N2CCC(C(=O)NCCc3ccc(S(N)(=O)=O)cc3)CC2)cc1 | 6% | 0 | 1 | 7% | 1%
COC(=O)C1(Cc2ccccc2)C=C2C(=C(c3ccccc3)C(=O)C2C)CN1 (stereo not drawn) | nt | nt | nt | 11% | 30%
O=C(CC(Nc1cccc(Cl)c1Cl)C(=O)O)c1ccccc1 (stereo not drawn) | -7% | -2 | 11 | 11µM* | 26%[10 µM]
O=[N+]([O-])c1cccc(-c2ccc(/C=N/NC(=S)Nc3cccc(F)c3)o2)c1 | -6% | 1 | -2 | 0.89µM* | 7.1µM*
O=C(NNc1ncc(C(F)(F)F)cc1Cl)c1c(Cl)cccc1Cl | -7% | 10 | -2 | 0.89µM* | 2.8µM*
COCCN(CCOC)c1nc(C)nc2c1nc(-c1ccccc1)n2CCN1CCCC1 | nt | nt | nt | -8% | -4%
